The source of these data is the supplement of paper PMC7695840.

Assay [1] relates to Staphylococcus aureus MW2 delta-mecA (mecA-). In words: normalized GFP fluorescence (growth of mecA- strain) (fraction of control range); higher = more growth of mecA- strain. As to conditions: compound concentration: 150 uM; cefoxitin: subinhibitory; fluorescent label: GFP. In short, it runs like this: (§1)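 Single-replicate 1536-well plates carried 150 μM compound (1.5% DMSO), onto which 5 µL/well of a 1:1 mix of pre-induced S. aureus MW2 cells was dispensed: gene-carrying cells tagged with DsRed and deletion cells tagged with GFP, in LB with a subinhibitory antibiotic dose set daily. Incubation ran 20 h at 37 °C, 90% humidity, unshaken, followed by DsRed (540/590) and GFP (485/520) reads. Per-plate scaling of each channel used single-strain control medians, and plates with high untreated ratios and rows with DsRed/GFP >10 were excluded.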

Assay [2] has as its system Staphylococcus aureus MW2 (mecA+). The assay can be described thus: normalized DsRed fluorescence (growth of mecA+ strain) (fraction of control range); higher = more growth of mecA+ strain. As to conditions: compound concentration: 150 uM; cefoxitin: subinhibitory; fluorescent label: DsRed. Summed up: as §1

Structures are written as SMILES. Counter-ions that a name gives are not always drawn.

`C[C@](N)(Cc1ccc(O)c(O)c1)C(=O)O`: the “normalized GFP fluorescence” value in assay [1] is 0.258. In addition, the “normalized DsRed fluorescence” value in assay [2] came to 0.703.
Take `CC(C)OC(=O)C(C)(C)Oc1ccc(C(=O)c2ccc(Cl)cc2)cc1`: the “normalized GFP fluorescence” value in assay [1] amounted to 0.203. For the same compound, the “normalized DsRed fluorescence” value in assay [2] was 0.698.
Consider `CC(C)Cc1ccc([C@H](C)C(=O)O)cc1`, for which the “normalized GFP fluorescence” value in assay [1] worked out at 0.21. The “normalized DsRed fluorescence” value in assay [2] amounted to 0.388.
Turning to `Cc1cc(O)cc(C)c1Cl`, in assay [1], the “normalized GFP fluorescence” value stood at 0.0289. Further, the “normalized DsRed fluorescence” value in assay [2] was determined as 0.544.
Turning to `COCCOC(=O)C1=C(C)NC(C)=C(C(=O)OC/C=C/c2ccccc2)C1c1cccc([N+](=O)[O-])c1` (configuration not stated) [Cilnidipine], the “normalized GFP fluorescence” value in assay [1] was determined as 0.176. Further, the “normalized DsRed fluorescence” value in assay [2] came out at 0.777.
The corresponding values for `COc1ccc2[nH]c([S@@+]([O-])Cc3ncc(C)c(OC)c3C)nc2c1` are 0.281 and 1.15.
For `C[C@]12CCC(=O)C=C1C=C[C@@H]1[C@@H]2CC[C@@]2(C)[C@H]1CC[C@@]21CCC(=O)O1`, in that order: 0.191 and 0.593.
Consider `CC(C)(C)NC[C@H](O)COc1cccc2c1CCCC2=O`, for which, in assay [1], the “normalized GFP fluorescence” value came out at 0.401. The “normalized DsRed fluorescence” value in assay [2] was found to be 0.5.
For `NC[C@@H]1O[C@@H](O[C@H]2[C@H](O)[C@@H](O[C@H]3O[C@H](CO)[C@@H](O)[C@H](N)[C@H]3O)[C@H](N)C[C@@H]2N)[C@@H](O)[C@H](O)[C@H]1O`, in that order: 0.472 and 0.795.
For `OC(Cn1cncn1)(Cn1cncn1)c1ccc(F)cc1F`, in that order: 0.417 and 0.746.
For `CC1CCC(NC(=O)N(CCCl)N=O)CC1` (configuration not stated), in that order: 0.55 and 0.439.
For the compound `C[C@H](N)[C@H](O)c1cccc(O)c1`, the “normalized GFP fluorescence” value in assay [1] is 0.482. Also, the “normalized DsRed fluorescence” value in assay [2] is 0.581.
For `CNC(=O)c1ccc(N2C(=S)N(c3ccc(C#N)c(C(F)(F)F)c3)C(=O)C2(C)C)cc1F` [MDV3100 (Enzalutamide)], in that order: 0.245 and 0.592.
As to `CC(=O)N(CC(O)CO)c1c(I)c(C(=O)NCC(O)CO)c(I)c(C(=O)NCC(O)CO)c1I` (configuration not stated), in assay [1], the “normalized GFP fluorescence” value is 0.415. Also, in assay [2], the “normalized DsRed fluorescence” value was 0.849.
For `CC(C)(C)NCC(O)c1ccc(O)c(CO)c1` (configuration not stated) [Salbutamol sulfate (Albuterol)], in that order: 0.318 and 0.695.
For `Nc1nc(NC2CC2)c2ncn([C@H]3C=C[C@@H](CO)C3)c2n1`, in that order: 0.288 and 0.69.
For the compound `CCCc1cc(=O)[nH]c(=S)[nH]1`, in assay [1], the “normalized GFP fluorescence” value worked out at 0.668. Further, in assay [2], the “normalized DsRed fluorescence” value is 0.582.
For `CC(C)N1CCN(c2ccc(OCC3COC(Cn4cncn4)(c4ccc(Cl)cc4Cl)O3)cc2)CC1` (configuration not stated), in that order: 0.199 and 0.734.
As to `CN(C)CCOC(c1ccc(Cl)cc1)c1ccccn1` (configuration not stated), the “normalized GFP fluorescence” value in assay [1] is 0.55. For the same compound, the “normalized DsRed fluorescence” value in assay [2] was 0.618.
For the compound `C[N+](C)(C)C[C@H](O)CC(=O)[O-]`, in assay [1], the “normalized GFP fluorescence” value is 0.791. The “normalized DsRed fluorescence” value in assay [2] amounted to 0.508.
For `COC(c1ccccc1)(c1ccccc1)[C@H](Oc1nc(C)cc(C)n1)C(=O)O` [Ambrisentan], in that order: 0.466 and 0.281.
On to `COC(=O)[C@@H]1CC2=CC(=O)CC[C@]2(C)[C@@]23O[C@@H]2C[C@@]2(C)[C@@H](CC[C@@]24CCC(=O)O4)[C@H]13` [Eplerenone], for which the “normalized GFP fluorescence” value in assay [1] was 0.583. The “normalized DsRed fluorescence” value in assay [2] was 0.645.
With `CC1Cc2ccccc2N1NC(=O)c1ccc(Cl)c(S(N)(=O)=O)c1` (configuration not stated), in assay [1], the “normalized GFP fluorescence” value worked out at 0.39. For the same compound, the “normalized DsRed fluorescence” value in assay [2] is 0.625.
For `CN1CCC(OC(c2ccccc2)c2ccccc2)CC1`, in that order: 0.0847 and 1.1.
The corresponding values for `CCCCOc1cc(C(=O)NCCN(CC)CC)c2ccccc2n1` [Dibucaine (Cinchocaine) HCl] are 0.265 and 0.835.
For `CN1CCN2c3ncccc3Cc3ccccc3C2C1` (configuration not stated) [Mirtazapine (Remeron, Avanza)], in that order: 0.214 and 1.07.
For `C[C@]12C=CC(=O)C=C1CC[C@@H]1[C@@H]2C(=O)C[C@@]2(C)[C@H]1CC[C@]2(O)C(=O)CO`, the “normalized GFP fluorescence” value in assay [1] was 0.371. Also, the “normalized DsRed fluorescence” value in assay [2] was found to be 0.647.
The corresponding values for `C=C[C@H]1CN2CC[C@H]1C[C@@H]2[C@@H](O)c1ccnc2ccc(OC)cc12` are 0.452 and 0.631.
As for `C=C1CC[C@H](O)C/C1=C/C=C1\CCC[C@]2(C)[C@@H]([C@H](C)CCCC(C)(C)O)CC[C@@H]12` [Calcifediol], in assay [1], the “normalized GFP fluorescence” value was -0.0113. Moreover, the “normalized DsRed fluorescence” value in assay [2] was 0.65.
For the compound `CNS(=O)(=O)Cc1ccc2[nH]cc(CCN(C)C)c2c1`, the “normalized GFP fluorescence” value in assay [1] came to 0.345. In assay [2], the “normalized DsRed fluorescence” value turned out to be 0.758.
Turning to `CCCNC(C)C(=O)Nc1c(C)csc1C(=O)OC` (configuration not stated) [Articaine HCl], the “normalized GFP fluorescence” value in assay [1] was found to be 0.567. Also, in assay [2], the “normalized DsRed fluorescence” value was 0.672.
`CC(=O)S[C@@H]1CC2=CC(=O)CC[C@]2(C)[C@H]2CC[C@@]3(C)[C@@H](CC[C@@]34CCC(=O)O4)[C@H]12`: in assay [1], the “normalized GFP fluorescence” value was determined as 0.734. In addition, the “normalized DsRed fluorescence” value in assay [2] is 0.584.
As for `N[C@@H](CC(=O)N1CCn2c(nnc2C(F)(F)F)C1)Cc1cc(F)c(F)cc1F`, the “normalized GFP fluorescence” value in assay [1] came out at 0.306. Also, in assay [2], the “normalized DsRed fluorescence” value is 0.577.
Regarding `COc1cc(/C=C/C(=O)N2CCN(CC(=O)N3CCCC3)CC2)cc(OC)c1OC` [Cinepazide maleate], the “normalized GFP fluorescence” value in assay [1] amounted to 0.547. Further, the “normalized DsRed fluorescence” value in assay [2] stood at 0.533.
Turning to `O=C(CCBr)N1CCN(C(=O)CCBr)CC1`, the “normalized GFP fluorescence” value in assay [1] is 0.631. The “normalized DsRed fluorescence” value in assay [2] stood at 0.794.
As to `COC(=O)C1=C(C#N)NC(C)=C(C(=O)OC(C)C)C1c1cccc([N+](=O)[O-])c1` (configuration not stated) [Nilvadipine (ARC029)], the “normalized GFP fluorescence” value in assay [1] amounted to 0.333. Further, the “normalized DsRed fluorescence” value in assay [2] was found to be 1.55.
